Compounds with a hit are over-represented: about 5.3% of the library has one in this group of screens.
M18AAP inhibitor – blocks P. falciparum M18 aspartyl aminopeptidase. recombinant PfM18AAP, H-Glu-NHMec fluorogenic cleavage. inhibition, % at 7.35 µM. 290,000 compounds, 1.2% hits. AID 1822;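 active means inhibition above the campaign mean inhibition over all tested compounds plus 3 SD, cut at about 28% in these data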
ALR inh – inhibitors of human sulfhydryl oxidase ALR. purified ALR, DTT oxidation, H2O2 HRP-luminol luminescence. inhibition, % (test concentration not listed). 290,000 compounds, 3.8% hits. AID 485317;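 active means mean replicate inhibition above about 79%, with every replicate also reaching it, limit read from the data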
Target sequence (P55789 whole entry, looked up): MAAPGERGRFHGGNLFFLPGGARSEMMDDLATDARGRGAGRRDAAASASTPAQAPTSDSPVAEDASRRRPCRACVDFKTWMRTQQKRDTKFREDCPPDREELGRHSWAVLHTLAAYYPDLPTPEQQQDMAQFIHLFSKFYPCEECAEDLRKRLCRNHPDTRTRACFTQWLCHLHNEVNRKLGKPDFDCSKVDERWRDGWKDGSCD
SUMO Mot1 rescue – inhibitors of SUMOylation pathway: yeast Mot1-301 growth rescue. S. cerevisiae Mot1-301 growth rescue, ATP luminescence, 38.5C; percent above DMSO median, 100 means doubled. growth rescue, % at 18.8 µM. 320,000 compounds, 1% hits;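 active means every valid replicate shows activation above 250% relative to neutral control wells; inactive means the rest, any valid replicate at or below 250%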
HIF activator – HIF pathway transcriptional activation; U2OS HRE-luciferase reporter, luminescence; normalized: DMSO 0%, desferrioxamine 100%; activation, % at 7.5 µM (by protocol); 300,000 compounds, 0.32% hits; AID 1910;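 active means mean activation of at least 10% of the iron chelator positive control signal, with at least half of replicates also reaching 10%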
Large screens that a line does not name were inactive.

COC(=O)c1ccccc1NC(=O)Oc1ccc(C(C)C)cc1	ALR inh 92
CN1CCN(c2ccc(NC(=O)c3ccc(C#N)cc3F)cc2Cl)CC1	none
Cc1ccc(CNC(=O)c2ccc(NS(=O)(=O)c3cccs3)cc2)cc1	none
COc1ccc(N/C=C/C(=O)c2ccccc2)cc1	none
S=C(Nc1cccc(Cl)c1Cl)N1CCCC1	none (no result: HIF activator)
Cc1nc(N/N=C/c2ccccn2)sc1C	ALR inh 97 (no result: HIF activator)
COc1ccccc1/C=C/C=N/n1c(-c2n[nH]c3c2CCC3)n[nH]c1=S	none
O=C(Nc1cccn(Cc2cccc(F)c2)c1=O)NC1CCCCC1	none (no result: ALR inh)
COc1ccc(NC(=O)C(NC(C)=O)C(=O)Nc2ccc(F)cc2)cc1 (configuration not stated)	none (no result: ALR inh)
CCc1ccc(NC(=O)N2CCCCCC2)cc1	none
O=C(CSc1ccccn1)c1ccc(F)cc1	none (no result: HIF activator)
COC(=O)c1c(NC(=O)CN2CCC3(O)CCCCC3C2c2ccc(OC)cc2OC)sc(C)c1C (configuration not stated)	M18AAP inhibitor 44 (no result: ALR inh)
CN(C)CCSc1nc(N)c2c3c(sc2n1)CN(C)CC3	ALR inh 99
O=C(NC(=S)NNC(=O)c1ccccc1O)c1ccc([N+](=O)[O-])cc1	M18AAP inhibitor 30.1
Clc1c(CSc2nc3ccccc3o2)nc2sccn12	HIF activator 10
CCOC(=O)C[n+]1c(C)csc1C	M18AAP inhibitor 30
COc1ccc(CCNC(=O)COc2ccc(-c3ccc(C)cc3)cc2)cc1OC	none
Nc1ccccc1OCCOCCOCCOc1ccccc1N	ALR inh 96.8
COc1ccc(Cl)cc1C(=O)Nc1ccccc1N1CCCCC1	none
CCN(CC(=O)Nc1c(F)cccc1F)C(=O)C1CCN(S(=O)(=O)c2ccc(C)cc2C)CC1	none (no result: M18AAP inhibitor)
COc1ccc(C(C(=O)NC2CCCC2)N(CCO)C(=O)Cn2nnc(-c3ccc(C)o3)n2)cc1OC (configuration not stated)	none
Cc1cc(C(C)(C)C)cc(C)c1S(=O)(=O)N1CC(=O)Nc2ccccc21	none
COc1ccc(C(CC(=O)N2CCCCC2)c2c(O)cc(OC)cc2OC)cc1 (configuration not stated)	none (no result: M18AAP inhibitor, ALR inh)
COc1ccc(/C=N/NC(=O)c2ccc3c(c2)OCO3)cc1	none
COc1ccc(Cl)cc1NC(=S)N(CCCN1CCOCC1)Cc1cn(C)c2ccccc12	none
CNC(=S)NNC(=O)c1cccn(Cc2ccc(Cl)cc2Cl)c1=O	SUMO Mot1 rescue 336
COc1cc(OC)nc(NC(=O)CN2CCN(c3ccc(F)cc3)CC2)n1	ALR inh 98
O=c1cc(C(F)(F)F)nc(SC/C=C/c2ccccc2)[nH]1	ALR inh 78.2
O=C(CSc1n[nH]c(=O)n1C1CC1)Nc1cc(Cl)ccc1Oc1ccccc1	none
CCc1[nH]nc(C(=O)N2CCCC(Nc3cccc(F)c3)C2)c1C (configuration not stated)	ALR inh 99
CCC(C)(C)NC(=O)C(c1ccncc1)N(C(=O)Cn1nnc2ccccc21)c1cc2c(cc1C(C)=O)OCO2 (configuration not stated)	none
O=C(NNC(=S)NC(=O)c1ccc(Br)cc1)c1cccc([N+](=O)[O-])c1	ALR inh 98.6
O=C(O)Cn1c(=O)c2c3c(sc2n(Cc2ccc(Cl)cc2Cl)c1=O)CCCC3	ALR inh 76
O=C(OCc1csc(-c2ccccc2)n1)c1ccc(O)cc1	none
O=C(CCC1N=C2c3ccccc3N=C(SCc3ccc(Cl)cc3)N2C1=O)NCc1ccco1 (configuration not stated)	ALR inh 98
ClCc1csc(-c2ccccc2Cl)n1	none
Cc1ccc(-n2c(-c3ccccc3)c[nH]c2=S)cc1	none
COc1cc(/C=N/NC(=O)c2ccc(CSc3nncn3C)cc2)cc(OC)c1O	ALR inh 100
CCN1CCCc2cc(CN(CCN3CCOCC3)C(=S)Nc3ccc(OC)c(Cl)c3)ccc21	ALR inh 99
CCN=c1scc(-c2ccc(F)cc2)n1/N=C/c1ccccn1	none
COc1cccc(NC(=O)c2c([N+](=O)[O-])cnn2C)c1	ALR inh 96
CCn1c(C)nc2cc(N)ccc21	ALR inh 98
COc1ccc(-c2cc3ccccc3n2CC(O)CN2CCN(CCO)CC2)cc1 (configuration not stated)	ALR inh 96 (no result: HIF activator)
O=C(NCCC(=O)N1CCC2(CC1)NCCc1[nH]cnc12)c1ccc(Br)cc1	none
COc1ccc(S(=O)(=O)NNC(=O)Nc2ccc(C)cc2C)c(OC)c1	none
Cc1c(O)ccc2c(CN3CCOCC3)cc(=O)oc12	ALR inh 88 (no result: HIF activator)
CCOc1cc(/C=C2\SC(=S)N(NS(=O)(=O)c3ccccc3)C2=O)ccc1O	ALR inh 99.1
C[C@H](NC(=O)C1CCN(S(=O)(=O)c2ccccc2)CC1)C(=O)NCc1ccco1	none
O=C(O)/C(=C\c1ccc(Cl)cc1)c1ccc(S(=O)(=O)N2CCCC2)s1	ALR inh 97.6 (no result: M18AAP inhibitor, HIF activator)
Oc1cc2c(cc1O)[C@@H](c1ccccc1)CNCC2	M18AAP inhibitor 83 (no result: ALR inh, SUMO Mot1 rescue, HIF activator)
O=C(CC1C(=O)NC2CCCCC2N1C(=O)c1ccc(F)cc1)Nc1ccccc1 (configuration not stated)	none
CCOC(=O)c1ccc(NC(=O)CSCC(=O)OCC(=O)c2ccccc2)cc1	ALR inh 100
Cc1ccc(NC(=S)N2CCN(c3ccccn3)CC2)c(C)c1	SUMO Mot1 rescue 325
O=C(CCc1ccccc1)NNC(=O)COc1ccc([N+](=O)[O-])cc1	none
COc1cc(N=Nc2ccc3ccccc3c2)ccc1O	none (no result: ALR inh)
CCCCOc1cccc(C(=O)Nc2ccc(S(=O)(=O)Nc3nnc(CC)s3)cc2)c1	ALR inh 97
O=C(NCCc1ccc(C(F)(F)F)cc1)C1CC(=O)N(Cc2ccccc2)C1 (configuration not stated)	none (no result: M18AAP inhibitor, HIF activator)
COC(=O)c1ccc(C(=O)N2CCCC(Nc3ccc(F)c(F)c3)C2)cc1 (configuration not stated)	none
O=C(Nc1ccc(O)cc1)/C(=C\c1ccncc1)NC(=O)c1ccccc1	ALR inh 99
COC(=O)C(C)Sc1ncnc2c1nnn2-c1ccc(F)cc1 (configuration not stated)	ALR inh 98 (no result: SUMO Mot1 rescue)
Cc1nc(N[C@@H](Cc2c[nH]c3ccccc23)C(=O)O)c2oc3ccccc3c2n1	none (no result: HIF activator)
Cc1sc2nc(CSC(C)C(=O)Nc3ccc(C#N)cc3)[nH]c(=O)c2c1C (configuration not stated)	ALR inh 98 (no result: M18AAP inhibitor)
Cc1ccc(NC(=O)CSc2nc(=O)cc(N)n2-c2ccccc2)cc1	none (no result: ALR inh)
Cn1ccnc1SCc1cn2cc(Br)ccc2n1	ALR inh 99
COc1ccc(CSC(=N)N)cc1[N+](=O)[O-]	none (no result: ALR inh)
CCOc1cc(C(=O)N=c2sccn2C)cc(Br)c1OC	none
Cc1nnc(SCC(=O)Nc2ccc(N3CCOCC3)cc2)n1Cc1ccccc1	ALR inh 99 (no result: M18AAP inhibitor, HIF activator)
COc1cccc(C(NC(C)=O)c2ccc3cccnc3c2O)c1 (configuration not stated)	HIF activator 38
O=C(N/N=C/c1ccccc1O)c1ccc2c(c1)OCO2	HIF activator 9.7
CC(O)C(NS(=O)(=O)c1ccc(Cl)cc1)C(=O)OCC(=O)N1CCN(c2ccccc2)CC1 (configuration not stated)	none
C=CCNc1nc(C(=O)OCC(=O)c2ccc(Cl)cc2)cs1	ALR inh 98 (no result: M18AAP inhibitor)
